Where “and” joins values, the source holds several entries; their conditions need not be identical. Equal values may be shown once. Hit rate of the full screen: of about 400,000 compounds, about 3,700 (0.93%) were called active. Inconclusive results (about 3%) are left out. The sample as a whole holds a higher share of actives than the screen did. Some structures have more than one record in an assay (separate samples or runs), and their calls can disagree. A number with no mark means an inactive call. Calls follow the shape of the dose curve; as a rule, active = well fitted inhibition curve with a large enough effect; inconclusive = small, poorly fitted or top-dose-only effect, or another doubt; inactive = no such curve, though single readings can be large or run the other way.
The compounds below were run against Vitamin D3 receptor (Homo sapiens) (UniProt P11473) (assay: Inhibitors of the vitamin D receptor (VDR): qHTS). Details: VDR-SRC2-3 peptide fluorescence polarization, 2 h; max response, negative = inhibition: active compounds read low.
From the text: The vitamin D receptor (VDR) is a ligand-activated transcription factor and is partially responsible for the regulation of the endocrine system. This includes the transcriptional regulation of genes involved in the production of the parathyroid hormone (PTH) and the regulation of the blood calcium level. High levels of PHT can cause hypercalcemia in the case of primary and tertiary hyperparathyroidism. The VDR-mediated gene regulation, activated by its ligand 1,25-dihydroxyvitamin D3 (1,25-(OH)2D3), is governed by the recruitment of coactivators. Our hypothesis is that small molecules, with the ability to inhibit the interaction between VDR and certain coactivators, are able to selectively modulate VDR-mediated transcription. Our long term objective is the application these VDR-coactivator inhibitors to study the role of VDR-coactivator binding for specific VDR regulated genes. Ultimately, these molecules can be developed into new treatments for hypercalcemic hyperparathyroidism. No small molecule or non-peptide inhibitors are known for the VDR-coactivator interaction.
In a collaboration between the University of Wisconsin, Milwaukee and the NIH Chemical Genomics Center (NCGC) a HTS-compatible enzymatic assay was developed. The assay uses fluorescence polarization as its read-out to measure the inhibition between VDR and coregulator peptide SRC2-3 exerted by small molecules. This assay was used to screen the NIH Molecular Libraries Small Molecule Repository (MLSMR).
NIH Chemical Genomics Center [NCGC]
NIH Molecular Libraries Probe Centers Network [MLPCN]
Assay Submitter (PI): Alexander Arnold, University of Wilwaukee
Both solutions are kept at 4 deg C and protected from light and dispensed using a Kalypsys dispenser. Then 23nl of compounds and controls are added with Kalypsys pintool. […] Plate is centrifuged at 1000 RPM for 15 seconds to remove any residual bubbles. The plate is then incubate at ambient room temperature for 2 hours.
% is scaled to controls: 0 for no effect and ±100 for the full control effect; potency is read from the fitted curve at half-maximal effect.

Chain of Vitamin D3 receptor (Homo sapiens) (P11473 whole entry, looked up): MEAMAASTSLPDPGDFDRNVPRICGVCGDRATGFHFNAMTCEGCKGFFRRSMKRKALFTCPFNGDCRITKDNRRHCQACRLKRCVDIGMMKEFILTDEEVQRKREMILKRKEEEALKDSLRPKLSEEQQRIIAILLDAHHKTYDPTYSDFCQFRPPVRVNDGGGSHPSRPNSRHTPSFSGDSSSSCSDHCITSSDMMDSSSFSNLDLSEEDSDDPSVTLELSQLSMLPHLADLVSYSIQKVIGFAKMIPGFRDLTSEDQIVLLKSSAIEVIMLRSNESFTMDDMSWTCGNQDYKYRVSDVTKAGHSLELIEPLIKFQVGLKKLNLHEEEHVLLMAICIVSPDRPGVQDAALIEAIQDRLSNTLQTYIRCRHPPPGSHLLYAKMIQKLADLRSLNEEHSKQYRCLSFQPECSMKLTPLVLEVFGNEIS

| Structure (SMILES) | Potency | max response, negative = inhibition |
| --- | --- | --- |
| O=C(O)CCn1cc(C=C2C(=O)NC(=S)NC2=O)c(-c2cccc(Br)c2)n1 | 25.1 µM (active) |  |
| C[C@]12O[C@H](C[C@@]1(O)C(=O)O)n1c3ccccc3c3c4c(c5c6ccccc6n2c5c31)CNC4=O |  | 0.321% |
| Cc1ccc(-n2c(/C=C/c3cccc(C(F)(F)F)c3)nc3ccccc3c2=O)cc1 |  | 9.47% |
| C/C(=C\C=C/[C@@H](C)C(=O)O)[C@H]1CN[C@H](C(=O)O)[C@@H]1CC(=O)O |  | -9.05% |
| Cc1ccc(NC(=O)N(Cc2ccc3c(c2)OCO3)C2CCN(Cc3ccccc3)CC2)cc1F |  | 4.08% |
| CO[C@H]1[C@@H](O)[C@@H](C)O[C@H](O[C@H]2[C@H](Oc3cccc4c(O)c5c(=O)oc6ccc(C)c7c(=O)oc(c34)c5c67)O[C@H](C)[C@H](O)[C@@H]2O)[C@@H]1O |  | 14.9% |
| c1csc(CN2CCCC3(CCNCC3)C2)n1 |  | -8.79% |
| Cc1ccc2c(c1)=C/C(=C\c1c(O)[nH]c(=O)[nH]c1=O)C(=O)N=2 | 89.1 µM (active) |  |
| COC(=O)N1C(c2ccccc2)C1c1ccccc1 (stereo not given) |  | 8.84% |
| Cc1ncsc1CCCl |  | -5.72% and -13.2% and 18.1% |
| CCCCC/C=C\C/C=C\C/C=C\C=C\[C@H](CCCC(=O)O)OO |  | 7.28% and 4.32% |
| CN1C2CC3CC1C(O3)C2O (stereo not given) |  | -5.48% |
| O=P1(Oc2ccccc2)CC(O)C(O)C(COCc2ccccc2)O1 (stereo not given) |  | -0.629% |
| O=c1[nH]c(O)c(C=Nc2cc(F)cc(F)c2)c(=O)[nH]1 |  | -6.29% |
| NS(=O)(=O)c1ccc(CCNC(=O)c2ccc(Cl)c(S(=O)(=O)N3CCCCCC3)c2)cc1 |  | 6.51% |
| C=CCSSCC=C | 20 µM (active) |  |
| CCCCCCCCCCCCCC(=O)O[C@@H]1[C@@H](C)[C@@]2(O)[C@@H](C=C(CO)C[C@]3(O)C(=O)C(C)=C[C@@H]23)[C@@H]2C(C)(C)[C@]12OC(C)=O |  | 3.48% |
| CCCCC/C=C\C/C=C\C/C=C\CCCCCCC(=O)NCCO |  | -6.07% and 11.4% and 0.788% |
| Cc1cc(C=C2C(=O)NC(=O)NC2=O)c(C)n1-c1ccncc1 |  | -27.9% |
| C[C@H]1CC[C@@]2(NC1)O[C@@H]1C[C@H]3[C@@H]4CC=C5C[C@@H](O)CC[C@]5(C)[C@@H]4CC[C@]3(C)[C@@H]1[C@@H]2C |  | -0.658% |
| CC(=O)OC1C2(CC3N4C(=O)C5(CO)SSC4(CC31O)C(=O)N5C)OC(C)C(C)(C)C2=O (stereo not given) | 39.8 µM (active) |  |
| COc1ccc(CN2C(=O)NC(=O)/C(=C\c3ccc(OC)c(OC)c3OC)C2=O)cc1 | 70.8 µM (active) |  |

| Structure (SMILES) | Potency | max response, negative = inhibition |
| --- | --- | --- |
| CCC(=O)c1ccc(OCC(=O)N2CCN(CC(=O)Nc3ccc(C)cc3)CC2)cc1 |  | 0.567% |
| COC(=O)c1ccc2[se]c(CC3CCCCC3)c(I)c2c1 |  | 3.86% |
| C[C@@]12CCC3C(CC[C@@H]4CC(O)CC[C@@]34C)C1CCC2O (stereo not given in full) |  | -4.26% |
| CCCCC/C=C\C/C=C\C/C=C\C/C=C\CCCCCC(=O)NCCO | 35.5 µM (active) | 17.7% and -2.94% and 0.308% |
| CC(=O)c1c(O)c(C)c(O)c(Cc2c(O)c3c(c(C(=O)/C=C\c4ccccc4)c2O)OC(C)(C)C=C3)c1O | 35.5 µM (active) |  |
| Cc1ccnc(-n2c(C)cc(/C=C3\C(=O)NC(=S)N(C)C3=O)c2C)c1 | 39.8 µM (active) |  |
| CC(C)(c1ccc(OC[C@@H]2CO2)cc1)c1ccc(OC[C@H]2CO2)cc1 |  | 4.79% |
| Cc1cccc2c3c(ccc12)C1=C(C(=O)C3=O)C(C)CO1 (stereo not given) | 5.62 µM (active) |  |
| CC(C)(O)c1[se]c2ccccc2c1I |  | -15.8% |
| CC(=O)c1c(O)c(C)c(O)c(Cc2c(O)c3c(c(C(=O)/C=C/c4ccccc4)c2O)OC(C)(C)C=C3)c1O | 14.1 µM (active) and 8.91 µM (active) and 39.8 µM (active) |  |
| CCOC(=O)c1ncn2c1[C@@H]1CCCN1C(=O)c1cc(OC)ccc1-2 |  | -6.26% |
| COC(=O)C1=C(c2ccccc2)C[C@@H]2CC[C@H]1N2C(=O)NCc1ccco1 |  | -7.95% |
| Cc1nnc(NC(=O)c2cccn(Cc3cccc(F)c3)c2=O)s1 |  | 12.7% |
| CN[C@@H]1C[C@H]2O[C@@](C)([C@@H]1OC)n1c3ccccc3c3c4c(c5c6ccccc6n2c5c31)C(=O)NC4 |  | 1.57% and -1.64% |
| O=C1NC(=O)N(c2ccccc2)C(=O)/C1=C/c1ccc([N+](=O)[O-])s1 | 50.1 µM (active) |  |
| C=CCN(CC=C)C(=O)Nc1ccc(OCC)cc1 |  | -2.13% |
| CCCCCCCCCCCCN=C(N)N |  | 6.41% |
| c1ccc(CCCCN2CCC(c3ccccc3)CC2)cc1 |  | 6.23% and 8.72% |
| COC1=C[C@]23CCCN2CCc2cc4c(cc2[C@@H]3[C@@H]1O)OCO4 |  | -4.23% |
| O=C1CCc2cccc3c2N1CC3 |  | -0.897% |
| c1csc(CN2CC3(CCNCC3)C2)n1 |  | 2.29% |
| CCN1C[C@]2(COC)C(O)C[C@H](OC)[C@@]34C5C[C@]6(O)C(OC)C(O)[C@](OC(C)=O)(C5C6OC(=O)c5ccccc5)C(C(OC)C23)C14 (stereo not given in full) |  | 4.87% |
